Screens from PubChem BioAssay.
Shown is part of a subset that was picked to be rich in hits.
CXXC DNA block – qHTS Fluorescence Polarization Assay for Inhibitors of MLL CXXC domain - DNA interaction. Histone-lysine N-methyltransferase 2A (Homo sapiens), Q03164. MLL-CXXC / FITC-HOXA9 DNA fluorescence polarization. Potency, µM (highest dose often 115 µM), hits mostly inhibitors. 290,000 compounds, 0.037% hits. AID 2662, 2010; active = well fitted inhibition curve with a large enough effect in the polarisation, with a control signal flat, not every such curve was filed as active; inconclusive = small, poorly fitted or top-dose-only effect, or effect the other way, or a change in a side signal; inactive = no such curve, though single readings can be large or run the other way; the % refers to the polarisation
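Purified MLL-CXXC (added from a 7 uM solution) was preincubated 5 min at ambient with pinned compounds in 50 mM Tris-HCl pH 7.5, 50 mM NaCl, 1 mM DTT, 0.05% BSA. Fluorescein-labeled HOX-A9 DNA (50 nM solution) followed, 30 min, then polarization read.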
p53 reactivation – qHTS assay for re-activators of p53 using a Luc reporter; H1299 p53-A138V BP100-luciferase reporter, luminescence, 24 h; Potency, µM (titrated, usually from 92.2 µM), hits mostly activators; 320,000 compounds, 0.063% hits; active = well fitted activation curve with a large enough effect; inconclusive = small, poorly fitted or top-dose-only effect; inactive = no such curve, though single readings can be large or run the other way; note: nearly all actives have a fitted effect of over 45% in size
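p53-null H1299 cells stably carrying temperature-sensitive p53-A138V and a BP100-luciferase reporter were pinned with compounds (4-point, 1:5 series) and held 24 hrs at 37 deg C. Luminescence was read 10 min after detection reagent.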
ClpP mod – qHTS Assay for Activators of ClpP. ATP-dependent Clp protease proteolytic subunit (Bacillus subtilis (strain 168)), P80244. purified B. subtilis ClpP, FRET peptide cleavage, 20 min. Potency, µM (highest dose often 57.5 µM). 340,000 compounds, 1.9% hits. AID 651965, 2013; active = well fitted falling curve with a large enough effect; inconclusive = small, poorly fitted or top-dose-only effect; inactive = no such curve, though single readings can be large or run the other way; note: the source files actives as falling curves though it sought activators and does not explain the sign; nearly all actives have a fitted effect of over 65% in size
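ClpP 10 microg/mL final, pH 8 Tris/KCl buffer with BSA, glycerol, Tween-20; compound pinned in; FRET-FV substrate; RT 20 min; Ex320/Em430; ΔFRET vs ADEP 5.8 microM, DMSO, no enzyme.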
Menin MLL FP FL – qHTS Assay for Inhibitors Targeting the Menin-MLL Interaction in MLL Related Leukemias: Competition With Fluorescein Labeled MLL-derived Peptide; FP activity change, % at 61.4 µM; Fluorescence polarization, fluorescein-MLL peptide displacement from menin; 290,000 tested, under 10 active; active = well fitted curve in the direction sought with a large enough effect in the polarisation, not every such curve was filed as active; inconclusive = small, poorly fitted or top-dose-only effect, or effect the other way, or a change in a side signal; inactive = no such curve, though single readings can be large or run the other way; the % refers to the polarisation
Menin MLL FP TR – qHTS Assay for Inhibitors Targeting the Menin-MLL Interaction in MLL Related Leukemias: Competition With Texas Red Labeled MLL-derived Mutant Peptide; O00255; Menin + Texas Red MLL mutant peptide, fluorescence polarization; Potency, µM (titrated, usually from 61.6 µM), actives largely listed as inhibitors; 270,000 compounds, 0.23% hits; AID 1768, 2009; active = well fitted inhibition curve with a large enough effect in the polarisation, with a control signal flat, not every such curve was filed as active; inconclusive = small, poorly fitted or top-dose-only effect, or effect the other way, or a change in a side signal; inactive = no such curve, though single readings can be large or run the other way; the % refers to the polarisation
Each line names hits and unclear results; the compound was inactive in the other large screens.

CCOc1ccc(N(CC)C(=O)Cn2cnc3sc(C)c(S(=O)(=O)N4CCN(c5ncccn5)CC4)c3c2=O)cc1	none (no result: CXXC DNA block, p53 reactivation, Menin MLL FP FL, Menin MLL FP TR)
Cn1c(=O)c2c(nc(NCc3cccnc3)n2Cc2ccc(Cl)cc2)n(C)c1=O	ClpP mod 3.16µM
COc1ccc(-c2ccc(-c3nnn(CC(=O)N4CCOCC4)n3)cc2)cc1	ClpP mod 15.8µM (no result: p53 reactivation)
C=C(/C=C/c1ccc(N(C)C)cc1)c1nc2ccccc2s1	none (no result: CXXC DNA block, p53 reactivation, Menin MLL FP FL, Menin MLL FP TR)
COc1ccc(OC)c(NC(=O)c2cnc(Nc3ccccc3OC)c3ccccc23)c1	ClpP mod 35.5µM
O=C1[C@H]2C(c3ccccc3)=NN(c3ccccc3)[C@H]2C(=O)N1c1ccccc1	Menin MLL FP TR inconclusive
O=c1[nH]c2cc3c(cc2cc1C(c1nnnn1CC1CCCO1)N1CCCC1)OCO3 (stereo not given)	ClpP mod 31.6µM
CN1CCc2c(n(CC(O)CNCc3ccccc3)c3ccccc23)C1=O (stereo not given)	none
CCOC(=O)CC(CC(C)=O)C(=O)OCC (stereo not given)	none (no result: CXXC DNA block, p53 reactivation, ClpP mod)
COc1cc2c(cc1OC)/C(=C/C(=O)N1CCOCC1)NC(C)(C)C2	ClpP mod 12.6µM, Menin MLL FP TR inconclusive
O=C(NCC(O)CO)c1ccc2[nH]c3ccccc3c2c1 (stereo not given)	ClpP mod 28.2µM
CC1CCN(C2(O)C(=O)Nc3ccc(Cl)cc32)CC1 (stereo not given)	ClpP mod 12.6µM, Menin MLL FP TR inconclusive
CC(C)(C)c1ccc(C(=O)C[n+]2cccc(Br)c2)cc1	none (no result: CXXC DNA block, p53 reactivation, Menin MLL FP FL, Menin MLL FP TR)
CC(C)c1ccc2c(c1)CC[C@@H]1[C@@](C)(CN)CCC[C@]21C	Menin MLL FP FL inconclusive (no result: CXXC DNA block, p53 reactivation, ClpP mod)
Cc1c2cccn2cc[n+]1C	ClpP mod 10µM
CCCCCc1nc2c(=O)n(C)c3ccccc3c2o1	Menin MLL FP TR inconclusive
CC1(OC(=O)c2cnc3ccccc3n2)C(=O)C=C2C=C3CCCN3C=C2C1=O (stereo not given)	none (no result: CXXC DNA block, p53 reactivation, ClpP mod)
CN(Cc1ccccc1)C(=O)C1CCCN(Cc2ccc(Cl)cc2)C1 (stereo not given)	ClpP mod 11µM
COc1[nH]c(/N=C/c2ccco2)c(C#N)c1C#N	none (no result: CXXC DNA block, p53 reactivation, Menin MLL FP FL, Menin MLL FP TR)
O=C1[C@@H]2[C@@H](CN3CN(c4ccccc4)N=C(c4ccccc4)[C@@]23c2ccccc2)C(=O)N1c1ccccc1	ClpP mod 3.5µM (no result: CXXC DNA block, p53 reactivation, Menin MLL FP FL, Menin MLL FP TR)
CCNc1nc(NCC)nc(NC(N)=S)n1	ClpP mod 28.2µM
O=C(CSc1nc2c([nH]c3ccccc32)c(=O)n1-c1cccc(Cl)c1)c1ccccc1	none (no result: CXXC DNA block, p53 reactivation, Menin MLL FP FL, Menin MLL FP TR)
CC(C)c1ccc2c(c1)CCC1C(C)(CN)CCCC21C (stereo not given)	Menin MLL FP TR 20µM (no result: ClpP mod)
O=C(CCl)c1ccc2c(c1)CCCC2	none (no result: CXXC DNA block, p53 reactivation, Menin MLL FP FL, Menin MLL FP TR)
COC(=O)C1=C(C(=O)OC)[C@@H]2N(C)c3ccc(OC)cc3[C@@]23C[C@@H](C(=O)OC)N(S(=O)(=O)c2cccs2)C3=N1	none (no result: CXXC DNA block, p53 reactivation, ClpP mod)
CCn1nc(C)c(Oc2ccccc2O)c1C	none
CCCNC(=O)Cn1nc(C)c2c(C)n(-c3ccccc3)nc2c1=O	none (no result: CXXC DNA block, p53 reactivation, Menin MLL FP FL, Menin MLL FP TR)
O=C(N/N=C/c1ccccn1)c1cc(-c2ccc3ccccc3c2)n[nH]1	ClpP mod 22.4µM
O=C(Cc1cccs1)Nc1ccc(-c2nc3ccccc3[nH]2)cc1	ClpP mod inconclusive, Menin MLL FP TR inconclusive
CCOC(=O)C1=C(C)Nc2nc3ccccc3n2C1c1ccccc1 (stereo not given)	ClpP mod 35.5µM
CN(C)c1ccc(/C=N/NC(=O)CCC(=O)NCc2ccccc2)cc1	ClpP mod 10µM
Cc1cc(C)nc(-n2nc(C)c(Oc3ccccc3O)c2C)n1	p53 reactivation inconclusive, ClpP mod 28.2µM
COCCNc1nc(C)nc2c1nc(-c1ccccc1)n2CCCN1CCCCC1C (stereo not given)	none (no result: CXXC DNA block, p53 reactivation, ClpP mod)
